Laboratory results reported in ChEMBL document CHEMBL4513146, “CO-ADD screening of Karazin Kharkiv National University (Ukraine) compounds”.
Entries with a potency or affinity are not part of this list.

Tests used:
[1] = test system: Staphylococcus aureus; settings: Concentration 32 ug.mL-1;; ASSAY_TEST Inhibition of Bacterial Growth; detection method Absorption (OD600); MEDIA CAMHB; plate type 384well; NBS; CORNING #3640; time 18 hr
[2] = test system: Escherichia coli; settings: Concentration 32 ug.mL-1;; ASSAY_TEST Inhibition of Bacterial Growth; detection method Absorption (OD600); MEDIA CAMHB; plate type 384well; NBS; CORNING #3640; time 18 hr

| Compound | Inhibition [1] [%] | Inhibition [2] [%] |
| --- | --- | --- |
| COC(=O)c1ccc(NC(=O)Cn2nc3ccc(SCc4ccc(Cl)cc4)nn3c2=O)cc1 | 18.39 | 1.59 |
| Cc1ccc(C)c(NC(=O)Cn2nc3n(C)c(=O)c4c(c(-c5ccccc5)cn4C)n3c2=O)c1 | -4.46 | -19.92 |
| CC1CCc2c(sc3ncn4c(=O)n(CC(=O)Nc5ccc6c(c5)CCC6)nc4c23)C1 (stereo not given) | 4.65 | -2.81 |
| COc1cccc(-n2ccn3c(SCC#N)nnc3c2=O)c1 | 16.24 | 0.96 |
| COc1cccc(-n2ccn3c(SCC(=O)N4CCN(c5ccccc5F)CC4)nnc3c2=O)c1 | 12.37 | -5.42 |
| Cc1ccc(-c2ccc3nn(Cc4cccc(Br)c4)c(=O)n3n2)cc1 | 2.3 | -6.95 |
| Cc1cc(C)cc(N(Cc2ccccc2)S(=O)(=O)c2cccn3cnnc23)c1 | -25.73 | -13.66 |
| Cc1ccc(NC(=O)Cn2nc3ccc(SC(C)(C)C)nn3c2=O)cc1Cl | 3.27 | -0.69 |
| O=c1n(Cc2nc(-c3ccc(Cl)cc3)no2)nc2ccc(-c3ccccc3)nn12 | 1 | -5.36 |
| CCc1nnc2c(S(=O)(=O)N(Cc3cc(F)cc(F)c3)c3ccc(F)cc3)cccn12 | -5.33 | -11.24 |
| Cc1cc(C)cc(N(Cc2ccccc2)S(=O)(=O)c2cccn3c(C)nnc23)c1 | -1.33 | -7.5 |
| CCC(C)NC(=O)CCn1c(=O)c2ccccc2n2c(=O)n(CC(=O)NCc3cccs3)nc12 (stereo not given) | 6.1 | -2.09 |
| COc1ccc(N(Cc2ccc(Cl)cc2)S(=O)(=O)c2ccc3nncn3c2)cc1 | -6.81 | -4.15 |
| CCCCc1ccc(NC(=O)Cn2nc3c(Sc4ccccc4)nccn3c2=O)cc1 | 4.84 | -9.71 |
| Cc1cc(Br)ccc1NC(=O)Cn1nc2c(SC3CCCCC3)nccn2c1=O | 6.25 | -6.44 |
| CC(C)Cn1c(=O)c2sccc2n2c(=O)n(CC(N)=O)nc12 | -15.52 | -14.55 |
| CCc1cccc(C)c1NC(=O)CSc1nnc2ccc(C(=O)Nc3cccc(F)c3)cn12 | 1.86 | 2 |
| COc1ccc(NC(=O)Cn2nc3ccc(SC(C)(C)C)nn3c2=O)cc1Cl | -0.4 | -6.93 |

| Compound | Inhibition [1] [%] | Inhibition [2] [%] |
| --- | --- | --- |
| O=C(Cn1nc2c(SC3CCCCC3)nccn2c1=O)Nc1ccc(Br)cc1 | 7.56 | -4.82 |
| O=c1n(Cc2cccc(C(F)(F)F)c2)nc2ccc(S(=O)(=O)N3CCCCC3)cn12 | 14.29 | 0.28 |
| Cc1cc(C)cc(NC(=O)Cn2nc3ccc(-c4ccc(C)c(C)c4)nn3c2=O)c1 | 1.36 | -7.85 |
| Cc1ccc(NC(=O)CSc2nnc3ccc(C(=O)Nc4cccc(F)c4)cn23)cc1F | 14.43 | 0.35 |
| Cc1cccc(NC(=O)Cn2nc3c(SC4CCCCC4)nccn3c2=O)c1C | 2.67 | 2.06 |
| Cc1ccccc1CN(c1ccc(Cl)cc1)S(=O)(=O)c1cccn2c(C)nnc12 | 11.54 | 1.89 |
| O=S(=O)(c1ccc2nncn2c1)N(Cc1cccc(F)c1)c1cc(F)cc(F)c1 | 0.07 | -4.91 |
| COc1ccccc1N1CCN(C(=O)CSc2nc3ccccc3n3cnnc23)CC1 | 11.06 | 4.69 |
| Cc1cccc(Oc2nc3ccccc3n3c(=O)n(CC(=O)Nc4ccc5c(c4)OCCO5)nc23)c1C | 10.6 | -1.83 |
| CCCCc1ccc(NC(=O)Cn2nc3c(N4CC(C)CC(C)C4)nccn3c2=O)cc1 (stereo not given) | -4.53 | -8.88 |
| Cc1cc2nn(CC(=O)Nc3cc(F)ccc3C)c(=O)n2c(Nc2ccc(F)c(C)c2)n1 | 9.03 | -0.59 |
| Cc1c(Cl)cccc1-n1ccn2c(=O)n(Cc3cccc(F)c3)nc2c1=O | 9.54 | -6.71 |
| COc1cccc(-n2ccn3c(SCc4cccc(C(F)(F)F)c4)nnc3c2=O)c1 | 7.34 | -9.08 |
| COc1ccccc1NC(=O)Cn1nc2c(SCc3ccccc3)nccn2c1=O | -5.43 | -12.47 |
| CN(Cc1ccccc1)C(=O)CSc1nnc2c3cc(-c4ccccc4)nn3ccn12 | 11.08 | -11.2 |
| Cc1ccc(NC(=O)Cn2nc3c(SC4CCCCC4)nccn3c2=O)cc1F | 10.42 | -1.05 |
| Cc1ccc(NC(=O)Cn2nc3c(SC4CCCCC4)nccn3c2=O)c(Br)c1 | 0.51 | -5.93 |
